Data taken from PubChem BioAssay (Tox21).
“And” between values parts separate entries of the source, which are not always exact repeats. Equal values may be shown once. Results filed as inconclusive are left out. Where a structure was tested more than once in an assay, its records may differ in their call. The source made the active and inactive calls. Calls come from the whole dose curve; as a rule, active = well fitted curve in the direction sought with a large enough effect in the repeat runs; inconclusive = weak or mixed curves; inactive = no such curve, though single readings can be large; an effect the other way counts as inactive or inconclusive.

Legend:
[1] = A CellTox Green Cytotoxicity Assay to monitor cytotoxicity in HEK293 cells - 8 hour (AID 1224884); note: nearly all actives have a fitted effect of over 35% in size; note: potency is the fitted concentration of half-maximal effect
In short: (§1)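 Cells (HEK293, 600/well) and dye reagent are dispensed together. After 5 h at 37 C, 23 nL compound is pinned in. Plates stay at 37 C for 40 h with fluorescence read at 0h, 8h, 16h, 24h, 32h and 40h.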

[2] = qHTS RealTime-Glo MT Cell Viability Assay in HepG2 cells - 16 hour (AID 1224885); note: nearly all actives have a fitted effect of over 50% in size; note: potency is the fitted concentration of half-maximal effect
In short: (§2)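 HepG2 cells were seeded at 600 cells/well together with NanoLuc luciferase and a cell-permeant prosubstrate, preincubated 5 h at 37 C/5% CO2, then pin-dosed with compounds in DMSO. Nonlytic luminescence from viable cells was read at each time point.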

[3] = qHTS RealTime-Glo MT Cell Viability Assay in HEK293 cells - 24 hour (AID 1224886); note: nearly all actives have a fitted effect of over 50% in size; note: potency is the fitted concentration of half-maximal effect; for activity change, negative = cytotoxicity: top concentration of the series differs between compounds
In short: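 HEK293 cells were seeded at 600 cells/well together with NanoLuc luciferase and cell-permeant prosubstrate, preincubated 5 h at 37 C/5% CO2, then given compound in DMSO by pintool. Luminescence from viable-cell prosubstrate reduction was read repeatedly over 40 h.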

[4] = qHTS RealTime-Glo MT Cell Viability Assay in HEK293 cells - 8 hour (AID 1224887); note: nearly all actives have a fitted effect of over 50% in size; note: potency is the fitted concentration of half-maximal effect; for activity change, negative = cytotoxicity: top concentration of the series differs between compounds
In short: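 Real-time viability in HEK293: signal arises when living cells convert a prosubstrate for NanoLuc in the medium, so luminescence tracks viable cell number. Compound (23 nL, DMSO) added 5 h post-seeding; kinetic reads at 0–40 h, 37 C.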

[5] = qHTS RealTime-Glo MT Cell Viability Assay in HepG2 cells - 0 hour (AID 1224889); note: nearly all actives have a fitted effect of over 50% in size
In short: as §2

[6] = A CellTox Green Cytotoxicity Assay to monitor cytotoxicity in HepG2 cells - 8 hour (AID 1224890); note: nearly all actives have a fitted effect of over 45% in size; note: potency is the fitted concentration of half-maximal effect
In short: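 Cells and non-lytic dye reagent are dispensed together (600 HepG2 cells/well) and incubated 5 h before DMSO compound transfer. Kinetic fluorescence is then recorded in the same wells during 40 h at 37 C.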

[7] = qHTS assay to identify small molecule antagonists of the estrogen receptor alpha (ER-alpha) signaling pathway using the BG1 cell line in the presence of 0.1 nM 17-beta-estradiol - cell viability counter screen (AID 1259241); note: nearly all actives have a fitted effect of over 40% in size; note: potency is the fitted concentration of half-maximal effect
In short: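 Measures cytotoxicity alongside the ER-alpha antagonist readout: VM7Luc4E2 cells, charcoal-stripped serum, 0.1 nM 17beta-estradiol final, 22 hr compound incubation at 37C, CellTiter-Fluor fluorescence.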

[8] = qHTS assay to identify small molecule antagonists of the androgen receptor (AR) signaling pathway using the MDA cell line in the presence of 0.5 nM R1881 - cell viability counter screen (AID 1259242); note: nearly all actives have a fitted effect of over 45% in size; note: potency is the fitted concentration of half-maximal effect
In short: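 Steps: plate MDA-kb2 cells, rest 5 hr at 37C without CO2; pin in compounds in DMSO; add R1881 to 0.5 nM final; incubate 16 hr; add CellTiter-Fluor, 30 min; read fluorescence.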

[9] = A CellTox Green Cytotoxicity Assay to monitor cytotoxicity in HEK293 cells - 16 hour (AID 1224888); note: nearly all actives have a fitted effect of over 35% in size; note: potency is the fitted concentration of half-maximal effect
In short: as §1

[10] = molecular target: Androgen receptor (Homo sapiens) (UniProt P10275); test: qHTS assay to identify small molecule antagonists of the androgen receptor (AR) signaling pathway using the MDA cell line in the presence of 0.5 nM R1881 (AID 1259243); note: nearly all actives have a fitted effect of over 50% in size; note: potency is the fitted concentration of half-maximal effect
In short: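 Stably transfected MDA-kb2 cells express luciferase from an MMTV promoter bearing both AR and GR response elements. Compounds plus 0.5 nM R1881 (final) were incubated 16 hr at 37C without CO2, then luminescence measured.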
% is set by controls: 0 for no effect and ±100 for the full control effect.

Sequence of Androgen receptor (Homo sapiens) (P10275 whole entry, looked up): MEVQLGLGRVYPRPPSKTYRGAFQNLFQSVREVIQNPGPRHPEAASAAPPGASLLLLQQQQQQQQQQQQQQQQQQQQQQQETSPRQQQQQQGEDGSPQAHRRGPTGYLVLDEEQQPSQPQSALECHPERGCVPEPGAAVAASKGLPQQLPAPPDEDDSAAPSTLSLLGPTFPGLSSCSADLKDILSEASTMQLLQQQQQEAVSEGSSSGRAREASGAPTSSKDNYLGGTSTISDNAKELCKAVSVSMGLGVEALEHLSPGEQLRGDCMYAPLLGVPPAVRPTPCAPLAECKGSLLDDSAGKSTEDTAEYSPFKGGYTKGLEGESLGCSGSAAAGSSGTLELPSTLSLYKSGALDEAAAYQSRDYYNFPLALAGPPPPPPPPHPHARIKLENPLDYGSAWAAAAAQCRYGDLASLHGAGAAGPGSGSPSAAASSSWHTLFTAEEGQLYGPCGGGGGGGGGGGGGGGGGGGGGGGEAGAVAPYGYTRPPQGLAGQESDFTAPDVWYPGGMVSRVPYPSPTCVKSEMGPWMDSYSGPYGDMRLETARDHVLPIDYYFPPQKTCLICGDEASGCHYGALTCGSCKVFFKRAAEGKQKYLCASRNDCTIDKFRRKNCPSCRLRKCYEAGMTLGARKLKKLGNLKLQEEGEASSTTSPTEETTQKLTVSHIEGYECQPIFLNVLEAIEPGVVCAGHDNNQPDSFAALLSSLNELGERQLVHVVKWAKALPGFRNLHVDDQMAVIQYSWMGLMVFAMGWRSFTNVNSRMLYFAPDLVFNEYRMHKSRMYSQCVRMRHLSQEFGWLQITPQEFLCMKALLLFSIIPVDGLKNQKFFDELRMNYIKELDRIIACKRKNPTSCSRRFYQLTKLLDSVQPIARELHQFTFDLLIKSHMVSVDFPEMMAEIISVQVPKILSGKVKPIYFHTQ

CC(C)(C)C1=CC(=O)C=C(C(C)(C)C)C1=O
inactive: Potency [1] | Potency [2] | Potency [3] | Potency [4] | Potency [5] | Potency [6] | Potency [7] | Potency [8]

Cc1oc(-c2ccccc2)nc1CCOc1ccc(C[C@H](Nc2ccccc2C(=O)c2ccccc2)C(=O)O)cc1
inactive: Potency [1] | Potency [2] | Potency [3] | Potency [4] | Potency [9] | Potency [5] | Potency [6] | Potency [8] | Potency [10]

C=C(C)C(=O)OCCC[Si](Cl)(Cl)Cl
inactive: Potency [1] | Potency [2] | Potency [3] | Potency [4] | Potency [9] | Potency [6] | Potency [7] | Potency [8]

CC1CCCNC1 (configuration not stated)
inactive: Potency [1] | Potency [2] | Potency [3] | Potency [4] | Potency [5] | Potency [6] | Potency [7] | Potency [8]

CCO[Si](CCCSSSSCCC[Si](OCC)(OCC)OCC)(OCC)OCC
inactive: Potency [1] | Potency [2] | Potency [3] | Potency [4] | Potency [5] | Potency [6] | Potency [7]

c1ccc2c(c1)CCC2
inactive: Potency [1] | Potency [2] | Potency [3] | Potency [4] | Potency [9] | Potency [5] | Potency [6] | Potency [8] | Potency [10]

CCCOc1sc(C(=O)N2CCC(c3cc(CN)ccc3F)CC2)c(C)c1Br
active: Potency [1] 40 µM | Potency [2] 22.5 µM | Potency [3] 20 µM | Potency [4] 17.9 µM | Potency [9] 35.7 µM | Potency [6] 40 µM | Potency [8] 39.7 µM | Potency [10] 39.7 µM

C=CC(=O)OCCN(CC)CC
inactive: Potency [1] | Potency [2] | Potency [3] | Potency [4] | Potency [5] | Potency [6] | Potency [7] | Potency [8] | Potency [10]

COc1nccnc1CC(C)C
inactive: Potency [1] | Potency [2] | Potency [3] | Potency [4] | Potency [9] | Potency [5] | Potency [6] | Potency [8] | Potency [10]

CCCCCCCC/C=C\CCCCCCCC(=O)NCc1ccc(O)c(OC)c1
active: Potency [3] 2.39 µM | Potency [4] 1.51 µM
inactive: Potency [1] | Potency [2] | Potency [5] | Potency [6] | Potency [7] | Potency [8]

CCN1CCN(c2cc(-c3ccc(F)cc3)c3c(n2)CCCCCC3)CC1
inactive: cytotoxicity increase [1] -3.6% [at 15.8 µM] | activity change, negative = cytotoxic [2] -4% [at 15.8 µM] | activity change, negative = cytotoxicity [3] -6.43% [at 15.8 µM] | activity change, negative = cytotoxicity [4] 3.49% [at 15.8 µM] | activity change, negative = cytotoxicity [5] 21.1% [at 15.8 µM] | cytotoxicity increase [6] 2.47% [at 15.8 µM] | activity change, negative = cytotoxicity [7] 4.69% [at 19 µM] | viability change, negative = cytotoxic [8] 1.73% [at 19 µM] | activity, negative = inhibition [10] -22% [at 19 µM]

C=CC/C=C/C/C=C/C/C=C/C
inactive: Potency [1] | Potency [2] | Potency [3] | Potency [4] | Potency [9] | Potency [5] | Potency [6] | Potency [8] | Potency [10]

CCO[Si](C)(C)OCC
inactive: Potency [1] | Potency [2] | Potency [3] | Potency [4] | Potency [9] | Potency [5] | Potency [6] | Potency [8] | Potency [10]

CCOC(=O)COc1ccc(C)cc1
inactive: Potency [1] | Potency [2] | Potency [3] | Potency [4] | Potency [5] | Potency [6] | Potency [7] | Potency [8]

O=C=NCc1cccc(CN=C=O)c1
inactive: cytotoxicity increase [1] -1.28% [at 15.8 µM] | activity change, negative = cytotoxic [2] 0.437% [at 15.8 µM] | activity change, negative = cytotoxicity [3] 4.88% [at 15.8 µM] | activity change, negative = cytotoxicity [4] 1.79% [at 15.8 µM] | activity change, negative = cytotoxicity [5] 2.48% [at 15.8 µM] | cytotoxicity increase [6] -0.221% [at 15.8 µM] | activity change, negative = cytotoxicity [7] -0.0453% [at 19 µM] | viability change, negative = cytotoxic [8] -0.671% [at 19 µM]

SCCCCCCCCS
inactive: Potency [1] | Potency [2] | Potency [3] | Potency [4] | Potency [9] | Potency [5] | Potency [7] | Potency [8]

O=C(O)CCn1c2c(c3ccccc31)C[C@H](NS(=O)(=O)c1ccc(F)cc1)CC2
inactive: Potency [1] | Potency [2] | Potency [3] | Potency [4] | Potency [5] | Potency [6] | Potency [7] | Potency [8]

Cc1cc(Nc2ccc(O)cc2)ccc1N
inactive: Potency [1] | Potency [9] | Potency [6]
active: Potency [2] 48.8 µM | Potency [3] 24.4 µM | Potency [4] 21.8 µM | Potency [7] 27.2 µM | Potency [8] 48.3 µM

C#CC(O)CCC (configuration not stated)
inactive: Potency [1] | Potency [2] | Potency [3] | Potency [4] | Potency [5] | Potency [6] | Potency [7] | Potency [8] | Potency [10]

O=C1c2c(O)ccc([N+](=O)[O-])c2C(=O)c2c([N+](=O)[O-])ccc(O)c21
inactive: Potency [1] | Potency [9] | Potency [6]
active: Potency [2] 24.3 µM | Potency [3] 19.3 µM | Potency [4] 7.69 µM | Potency [7] 30.4 µM | Potency [8] 27.1 µM

CCOC(=O)[C@@](C)(N)Cc1ccc(O)c(O)c1
inactive: Potency [1] | Potency [2] | Potency [3] | Potency [4] | Potency [9] | Potency [5] | Potency [8]

CCCCCCCCCCCC(=O)N(CC)CC
inactive: Potency [1] | Potency [2] | Potency [3] | Potency [4] | Potency [5] | Potency [6] | Potency [7] | Potency [8]

O=C(Nc1ccc(Cl)c(Cl)c1)c1cc(Cl)cc(Cl)c1O
inactive: Potency [1] | Potency [2] | Potency [4] | Potency [9] | Potency [6]
active: Potency [3] 4.9 µM

CC1(C)COCN1
inactive: Potency [1] | Potency [2] | Potency [3] | Potency [4] | Potency [5] | Potency [6] | Potency [7] | Potency [8] | Potency [10]

CCOC(=O)CC(C)O (configuration not stated)
inactive: Potency [1] | Potency [2] | Potency [3] | Potency [4] | Potency [9] | Potency [5] | Potency [7] | Potency [8] | Potency [10]

O=C(O)Cc1ccc(OCCNC[C@H](O)c2ccccc2)cc1
inactive: Potency [1] | Potency [2] | Potency [3] | Potency [9] | Potency [5] | Potency [6] | Potency [7] | Potency [8] | Potency [10]

CN1[C@@H]2CC[C@H]1CC(OC(=O)C(CO)c1ccccc1)C2 (some centres not stated)
inactive: Potency [1] | Potency [2] | Potency [3] | Potency [9] | Potency [5] | Potency [6] | Potency [7] | Potency [8]

Cc1occc1SSc1ccoc1C
inactive: Potency [1] | Potency [2] | Potency [3] | Potency [9] | Potency [5] | Potency [8]

Cc1cccc(C)n1
inactive: Potency [1] | Potency [2] | Potency [3] | Potency [9] | Potency [5] | Potency [6] | Potency [8] | Potency [10]

CC(C)(c1cc(Br)c(O)c(Br)c1)c1cc(Br)c(O)c(Br)c1
inactive: Potency [1] | Potency [2] | Potency [4] | Potency [9] | Potency [5] | Potency [6] | Potency [7] | Potency [8]

C=CC(=C)CC/C=C(\C)CCC=C(C)C
inactive: cytotoxicity increase [1] 0.0594% [at 15.8 µM] | activity change, negative = cytotoxic [2] 1.17% [at 15.8 µM] | activity change, negative = cytotoxicity [4] -9.22% [at 15.8 µM] | activity change [9] 2.36% [at 15.8 µM, stronger effect = higher value] | activity change, negative = cytotoxicity [5] 8.34% [at 15.8 µM] | cytotoxicity increase [6] 2.8% [at 15.8 µM] | activity change, negative = cytotoxicity [7] 2.52% [at 19 µM] | viability change, negative = cytotoxic [8] 2.29% [at 19 µM]

CCN(CC)CCOc1ccc(C(O)(Cc2ccc(Cl)cc2)c2ccc(C)cc2)cc1 (configuration not stated)
active: Potency [2] 23.9 µM | Potency [3] 19 µM
inactive: Potency [1] | Potency [7]

CC1=C(/C=C/C(C)=C/C=C/C(C)=C/C(=O)Nc2ccc(O)cc2)C(C)(C)CCC1
active: Potency [3] 893 nM and 338 nM | Potency [7] 55.9 µM and 11.9 µM | Potency [8] 23.7 µM | Potency [10] 55.9 µM and 18.8 µM
inactive and 26.8 µM (active): Potency [2]
inactive: Potency [1] | Potency [9] | Potency [5] | Potency [6]

C/C=C/C(=O)C1=C(C)CCCC1(C)C
inactive: Potency [1] | Potency [2] | Potency [4] | Potency [9] | Potency [5] | Potency [6] | Potency [7] | Potency [8]

Cc1cccc(Br)c1
inactive: Potency [1] | Potency [2] | Potency [3] | Potency [9] | Potency [6] | Potency [7] | Potency [8]

CC(C)c1ccc(O)c(C(C)C)c1
active: Potency [9] 19.5 µM | Potency [6] 43.6 µM
inactive: Potency [1] | Potency [2] | Potency [3] | Potency [5] | Potency [8]

Cc1ccc(CCn2c3c(c4cc(Cl)ccc42)CN(C)CC3)cn1
active: Potency [3] 9.52 µM
inactive: Potency [1] | Potency [2] | Potency [9] | Potency [6] | Potency [8]

CCOC(/C=C(\C)CCC=C(C)C)OCC
inactive: Potency [1] | Potency [2] | Potency [3] | Potency [9] | Potency [5] | Potency [6] | Potency [7] | Potency [8]
